Here are results for 38 compounds from the supplement of paper PMC8726507.

Unmarked numbers belong to inactive results.

The first experiment concerns Plasmodium falciparum NF54-HGL (transmission to Anopheles stephensi). Description: percentage of barcode signal found in uninfected mosquitoes (transmission-blocking activity); higher = stronger blocking of transmission to mosquito, active = 80 or more. The note with it: 10 µM; gametocyte preincubation time 24 h; readout time post-feed 8 days. The method, then:
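The mixture was fed to Anopheles stephensi in 96-well plates as blood meals tagged with DNA-barcoded Asaia bacteria. Eight days later, mosquitoes were classed infected or uninfected by luminescence (mean + 5 SD of unfed controls). Barcodes were quantified by Luminex MagPlex-TAG in the pooled uninfected and infected Asaia cultures, background-corrected, and the score is % of barcode signal in uninfected mosquitoes = 100*Iu/(Iu+Ii).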
In the case of `CS(=O)(=O)c1ccc(C(=O)N(CC2CCCO2)c2nc3ccccc3s2)cc1[N+](=O)[O-]` (stereo not drawn), the “percentage of barcode signal found in uninfected mosquitoes” value (from here on “percentage of barcode signal found”) was 63.1%.
Same read-out and setting: then `COc1cccc(-n2nnnc2S(=O)(=O)Cc2ccccc2)c1`, with 90.4% (active); and `Oc1c(I)cc(I)c2cccnc12`, with -1.81%; and `O=C(Nc1ccc(F)c(-c2nc3cc(-c4ccccc4)cnc3[nH]2)c1)N1CCCC1`, with 35.5%.
As for `O=C(C(Cc1c[nH]c2ccccc12)NS(=O)(=O)c1ccc(Cl)cc1)N1CCCCC1` (stereo not drawn), the “percentage of barcode signal found” value is 62.5%.
On the same count and under the same terms, then `Clc1ccc(CCNc2cc(-c3ccccc3)nc3ncnn23)cc1`, with -1.04%; and `CNC1C(OC2C(OC3C(O)C(O)C(NC(=N)N)C(O)C3NC(=N)N)OC(C)C2(O)C=O)OC(CO)C(O)C1O` (stereo not drawn), with 47%.
The same measure, in the same setting: then `CCc1nc2ccc(C(=O)NCc3ccc4c(c3)OCO4)cn2c1N(C)Cc1cccs1`, with 22.1%; and `CS(=O)(=O)N1CCC(CCn2nc(Cc3cccc4ccccc34)c3c(N)ncnc32)CC1`, with 45.3%; and `Cc1cc(C)n2nc(C(=O)Nc3cc(C(F)(F)F)ccc3N3CCOCC3)nc2n1`, with 29.6%.
Regarding `CC(C)(C)C1CCC(CC2=C(O)C(=O)c3ccccc3C2=O)CC1` (stereo not drawn), the “percentage of barcode signal found” value is 83.7% (active).
Same read-out and setting: in the case of `CC1=NN(c2nc3ccccc3s2)C(=O)C1Cc1cccc2ccccc12` (stereo not drawn) it was 0.165%.
Still for that read-out and setting: then `COc1ccc(-c2cnc3ccc(NCc4ccc(S(N)(=O)=O)cc4)nn23)cn1`, with 68.2%; and `CNc1snc(C)c1C(=O)NCCOc1ccc(OC)cc1`, with 25.3%; and `COC(=O)c1c(NC(=O)c2c(F)c(F)c(F)c(F)c2F)sc2c1CCCCC2`, with 13.7%.
Same read-out and setting: in the case of `COc1ccc(OC)c(NCc2ccc3nc(N)nc(N)c3c2Cl)c1` it was 94.7% (active).
Consider `O=C(Cn1ccnc1[N+](=O)[O-])NCc1ccccc1`, for which the “percentage of barcode signal found” value is 70%.
Same read-out and setting: then `COC(=O)c1ccc(F)cc1NS(=O)(=O)c1cccc(-c2cnn(Cc3ccccc3)c2)c1`, with 31.1%.
Still for that read-out and setting: in the case of `Cc1cc2ccccc2n1CC(=O)N1CC(C(=O)N2CCCCC2)Oc2ccccc21` (stereo not drawn) it was 34.8%.

The experiment is the same for the next values; noted with them: 20 µM; gametocyte preincubation time 24 h; readout time post-feed 8 days.
`CC(C)n1nc(-c2cc3c(Cl)cccc3[nH]2)c2c(N)ncnc21`: the “percentage of barcode signal found” value was 53.6%.
On the same count and under the same terms, in the case of `CCOc1ccc(-c2nc(CNCCc3ccc(F)cc3)cs2)cc1` it was 41.8%.
The same measure, in the same setting: in the case of `COc1cc(C2=NCCN2)ccc1-c1cn(-c2cccc(C3=NCCN3)c2)nn1` it was 46%; in that of `O=C(OCc1ccccc1)N1CCC(c2cc(-c3ccncc3)c(-c3ccc(F)cc3)[nH]2)CC1`, 16.8%.
On to `CC(C)(CN)c1nc(-c2ccc(Cl)c(O)c2)c(-c2ccnc(N)n2)[nH]1`, for which the “percentage of barcode signal found” value is 80.9% (active).
Same read-out and setting: in the case of `Cc1cc(OCC(=O)NCc2ccccc2)c2cc(Br)ccc2n1` it was 0.13%; in that of `c1ccc(Oc2ccc(-c3cncc(-c4ccc5[nH]ccc5c4)n3)cc2)cc1`, 29%; in that of `c1ccc(-c2nc(NC3CCCCC3)cc(C3CC3)n2)nc1`, 99.2% (active).
As for `Cc1ccc(NC(=O)c2cc(S(=O)(=O)NC(C)(C)C)ccc2C)nc1`, the “percentage of barcode signal found” value is 20.2%.
Still for that read-out and setting: in the case of `CCCn1c(NC(=O)c2ccc3ccccc3n2)nc2ccccc21` it was 56.6%; in that of `COc1ccc(CN2CCOc3ccc(C(C)(O)CN(C)C)cc3C2)cc1C` (stereo not drawn), 36.4%.
Same read-out and setting: in the case of `O=C(NCCc1ccccc1)c1cc(-c2cccnc2)cnc1NCC1CC1` it was 2.28%; in that of `CCS(=O)(=O)N(Cc1ccco1)Cc1cc2ccc(C)cc2nc1O`, -1.14%.
Take `O=C(N[C@H](Cc1ccccc1)C(=O)Nc1ccccc1N1CCOCC1)c1cccs1`: the “percentage of barcode signal found” value is 13.5%.
Same read-out and setting: then `O=C(Nc1ccccc1-c1nc2c(C(=O)O)cccc2o1)c1ccccc1`, with 27.2%; and `CC(=O)N(CCN(C(=O)c1ccc(F)cc1)c1ccccc1)c1ccccc1`, with 1.19%.
The same measure, in the same setting: in the case of `NC(=O)c1cc(-c2ccsc2)ccc1OCCOc1ccccc1` it was 12.1%.
Same read-out and setting: then `CCCCS(=O)(=O)Nc1ccc2cnn(C)c2c1`, with 4.19%.
Turning to `CNC(=O)C1Cc2c([nH]c3cc(Cl)ccc23)C2(CCN(CCc3ccccc3)CC2)N1` (stereo not drawn), the “percentage of barcode signal found” value is 87.5% (active).
